CYP2C19 act: human CYP2C19 activators, primary screen, biochemical, luminescence | Cytochrome P450 2C19 (Homo sapiens), P33261 | recombinant CYP2C19, luciferin-H EGE luminescence; active compounds read high; 0 = fully inhibited enzyme, 1 = untreated enzyme | activation factor at 5 µM | 96,000 tested, under 10 active;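 active means activation factor of at least 2 at 5 µM in the primary screen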;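 further: 0 = wells with 2.5 mM tranylcypromine and 1 = vehicle-only wells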
Target sequence (P33261 whole entry, looked up): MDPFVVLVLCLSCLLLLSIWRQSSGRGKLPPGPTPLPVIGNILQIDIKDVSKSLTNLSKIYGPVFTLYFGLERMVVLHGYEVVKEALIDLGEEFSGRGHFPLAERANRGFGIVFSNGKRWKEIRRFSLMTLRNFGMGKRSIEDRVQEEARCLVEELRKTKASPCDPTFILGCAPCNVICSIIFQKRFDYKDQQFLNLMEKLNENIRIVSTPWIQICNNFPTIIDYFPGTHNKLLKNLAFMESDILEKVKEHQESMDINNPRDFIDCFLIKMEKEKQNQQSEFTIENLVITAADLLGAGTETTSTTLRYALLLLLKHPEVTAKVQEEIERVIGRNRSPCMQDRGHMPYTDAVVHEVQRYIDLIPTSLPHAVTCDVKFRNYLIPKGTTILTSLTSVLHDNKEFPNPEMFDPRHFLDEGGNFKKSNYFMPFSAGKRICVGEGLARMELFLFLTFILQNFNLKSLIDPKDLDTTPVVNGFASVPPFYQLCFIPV
PostGolgi yeast: phenotypic screen on post-Golgi transport, primary screen; post-Golgi transport phenotypic cell assay; inhibition, % at 10 µM; hit rate 0.9% among 98,000; AID 739, 2007;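 further: yeast cells grown in 1536-well plates; yeast grown about 18 h at 30C before absorbance read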
CYP2C19 inhib: blockers of cytochrome P450 2C19 activity – biochemical, luminescence, ADME assay, primary screen; hit rate 21% among 96,000; AID 778, 2007; CYP2C19 Supersomes, luciferin-H EGE luminescence, 30 min; inhibition, % at 5 µM; P33261;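 active means CYP2C19 inhibition above a set limit at 5 µM in the primary screen, cut at about 50% in these data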;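 further: plate controls were negative control wells for no effect and 2.5 mM tranylcypromine positive control for full effect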
CYP2C9 inh: blockers of cytochrome P450 2C9 activity – biochemical, luminescence, ADME assay, primary screen; P11712; CYP2C9 Supersomes, luciferin-H conversion; inhibition, % at 5 µM; hit rate 20% among 96,000;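 active means blocking of liver enzyme CYP2C9 beyond about 50% at 5 µM, limit read from the data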
CYP2C9 act: human CYP2C9 activators, primary screen, biochemical, luminescence; recombinant CYP2C9, luciferin-H conversion; active compounds read high; factor 1 = untreated enzyme, 0 = blocked; activation factor at 5 µM; hit rate 1.4% among 96,000;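 active means activation factor of 2 or more for CYP2C9 at a 5 µM dose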;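 further: 0 = sulfaphenazole-blocked wells and 1 = vehicle-only wells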
PostGolgi ctrl: growth inhibition of yeast control strain, primary screen, counter-screen for post-Golgi transport modulator project. hit rate 5% among 98,000. efflux-deficient yeast background strain, growth absorbance A615, 16 h. inhibition, % at 10 µM
The depositor's hits bear a star; / = no result given. Sampled rows, rich in hits. Any-hit rate of the full collection: about 32%. Unless noted, no stated cut-off is given here; in the data, active means inhibition above about 30%; inactive means the rest.

SMILES | CYP2C19 act | PostGolgi yeast | CYP2C19 inhib | CYP2C9 inh | CYP2C9 act | PostGolgi ctrl
O=C(CN(Cc1ccccc1Cl)C(=O)c1ccc(CN2CCOCC2)o1)NCc1ccccc1 | 0.9 | -0.5 | 11.0 | 10.3 | 0.9 | -0.1
COC(=O)C1C(=O)C2=C(CC1C)NC(C)=C(C(=O)OC(C)C)C2c1ccc(OC)c(O)c1 (stereo not given) | 1.1 | 1.3 | -11.4 | 15.3 | 0.8 | 10.6
CSc1ncc(Cl)c(C(=O)Nc2nnc(SC/C=C/c3ccccc3)s2)n1 | 0.2 | 2.2 | 79.5* | 98.6* | 0 | 11.9
CCC(CC)C(=O)Nc1cc(C)cc(C)c1 | 0.8 | 3.9 | 18.1 | 25.4 | 0.7 | 2.6
Cc1[nH]c2ccccc2c1C(O)CN1CCN(c2cccc(C(F)(F)F)c2)CC1 (stereo not given) | 1 | 2.7 | 0.7 | -91.1 | 1.9 | 17.8
CC(NC(=O)CN(C)Cc1nc2ccccc2c(=O)[nH]1)c1ccccc1 (stereo not given) | 0.7 | 8.7 | 31.9 | 29.3 | 0.7 | -9.0
Cc1ccccc1OCc1nnc(SCC(=O)Nc2ccc3c(c2)oc2ccccc23)n1C | 0.9 | -2.5 | 6.4 | -27.0 | 1.3 | 5.8
CCOC(=O)COc1ccc(S(=O)(=O)N2CCc3ccccc3C2)cc1 | 0.4 | 10.4 | 55.9* | -49.2 | 1.5 | 1.1
CCNC(=O)CSc1nc2ccccc2c(=O)n1OC | 1.2 | -4.3 | -24.7 | -6.8 | 1.1 | 5.4
N#CNC1=NCN(Cc2ccccc2)CN1 | 1.1 | -4.6 | -7.9 | -12.2 | 1.1 | 12.2
COc1cccc(-n2nc(-c3ccnn3-c3ccc(C)cc3)c(=O)n(C)c2=O)c1 | 0.1 | 3.5 | 89.4* | 83.5* | 0.2 | 7.8
CC(C)(C)c1ccc(C(=O)OCCNC(=O)c2c(Cl)nc3ccccn23)cc1 | 0.4 | -2.1 | 59.1* | 92.4* | 0.1 | 37.4*
O=C(COc1ccc(-n2cnnn2)cc1)NCCc1ccc(F)cc1 | 1 | -1.3 | 4.4 | 10.8 | 0.9 | 4.4
Cc1ccc(-c2noc(CCCN3C(=O)c4ccccc4C3=O)n2)cc1 | 1 | 8.5 | 4.3 | 33.0 | 0.7 | 31.2*
COc1ccccc1N1CCN(C(=O)Nc2cccc(C)c2)CC1 | 0.8 | -3.5 | 21.2 | -29.7 | 1.3 | 11.4
CCCCn1nc2cc(C(=O)NCCc3cccs3)ccc2c1OCC | 0.4 | 9.4 | 61.4* | 52.9* | 0.5 | 4.9
Cc1cccc(C)c1NC(=O)CSc1nnc([C@H](C)NC(=O)OC(C)(C)C)o1 | 0.8 | 4.1 | 18.1 | 27.4 | 0.7 | 23.9
O=C(O)CN(c1ccc(F)cc1)S(=O)(=O)c1ccc2c(c1)OCCO2 | 0.9 | 1.4 | 10.1 | 23.5 | 0.8 | 5.1
Brc1cccc(-c2nnc3n2CCCCC3)c1 | 0.5 | -6.7 | 52.9* | 9.2 | 0.9 | 20.2
CC(O)Cc1nsc(NC(=O)c2ccc(Br)o2)n1 (stereo not given) | 1.1 | -0.5 | -5.3 | -8.0 | 1.1 | 5.1
COc1ccc(S(=O)(=O)NCc2ccc3c(c2)OCO3)cc1C(=O)O | 1.1 | 1.1 | -10.8 | -43.9 | 1.4 | 4.7
CC/C(O)=C(\C#N)c1nnc2n1CCCCC2 | 1.1 | -4.1 | -10.4 | -8.0 | 1.1 | 3.2
CCCn1c(N)c(N(C)C)c(=O)n(CC(=O)Nc2ccc(OC(F)(F)F)cc2)c1=O | 0.9 | 14.6 | 13.3 | 25.7 | 0.7 | -6.1
Cc1cccc(CN2CCN(CC(=O)O)C2=O)c1 | / | -9.8 | / | / | / | -7.0
Cc1ccc(SCc2nc(-c3ccccn3)no2)cc1 | 0.1 | -1.1 | 85.5* | 51.7* | 0.5 | 6.2
SMILES | CYP2C19 act | PostGolgi yeast | CYP2C19 inhib | CYP2C9 inh | CYP2C9 act | PostGolgi ctrl
CCOc1ccc(NC(=O)c2ccncc2)cc1 | 0.3 | 11.2 | 73.0* | 72.7* | 0.3 | 6.0
CCOC(=O)c1sc(NC(=O)CSc2n[nH]c(-c3ccc(Cl)cc3Cl)n2)c(C#N)c1C | 0.7 | -2.9 | 33.8 | 75.9* | 0.2 | 7.9
O=C1CCCCCN1CSc1nc2ccccc2s1 | 0.7 | -5.7 | 33.5 | -15.8 | 1.2 | 45.8*
CCC12CN3CC(CC)(CN(C1)C3c1c(O)ccc3ccccc13)C2=O (stereo not given) | 0.5 | -1.6 | 53.7* | 13.5 | 0.9 | 6.5
Cc1noc(C)c1COC(=O)c1cc(=O)[nH]c2ccccc12 | 0.4 | -2.9 | 60.4* | 79.9* | 0.2 | 29.0
CC(C)OCCCNC(=O)c1c(N)n(/N=C/c2cccs2)c2nc3ccccc3nc12 | 0.8 | -4.1 | 21.4 | 46.5 | 0.5 | 2.9
CC(C)C(OC(=O)c1cccs1)C(=O)NCc1ccco1 (stereo not given) | 0.4 | 0.8 | 59.8* | 41.9 | 0.6 | 14.1
COc1cc(C(=O)OCC(=O)c2cc(C)n(C)c2C)cc(OC)c1OC | 0.4 | 3.9 | 58.5* | -148.1 | 2.5* | 5.5
CCn1c(COc2cccc(C)c2)nnc1SCC(=O)Nc1cccc(C(=O)O)c1 | 1.2 | -0.2 | -19.1 | 79.1* | 0.2 | 0.7
Cc1cc(C(=O)CSc2nnc(C3COc4ccccc4O3)n2C)c(C)n1-c1ccc(F)cc1 (stereo not given) | 0.5 | 4.5 | 48.8 | 50.5* | 0.5 | 29.9
CCCCN1C2=NCCCN2c2cc(C)c(C)cc21 | 1.1 | 1.9 | -8.2 | 2.2 | 1 | 23.6
CCc1c(C)sc2nc(C(C)C)nc(SCC(=O)N3CCc4ccccc4C3)c12 | 0.8 | 0.0 | 21.0 | 96.6* | 0 | 30.6*
Cn1nnc2cc(C(=O)N3CCN(c4ccccc4)CC3)ccc21 | 0.7 | -9.2 | 33.7 | 10.3 | 0.9 | 1.9
O=C(NCc1ccco1)C1CC2CCC1C2 (stereo not given) | 0.7 | -4.1 | 26.5 | 1.8 | 1 | 14.1
CCOC(=O)C1CCN(S(=O)(=O)c2cc(Cl)c(C)cc2OC)CC1 | 0 | 0.8 | 97.9* | 2.8 | 1 | 4.8
O=c1oc(-c2cccs2)nc2sc3c(c12)CCCC3 | 0.8 | 11.6 | 20.1 | 63.5* | 0.4 | 3.6
Cc1cc(C(=O)COC(=O)c2csc3c2CCCC3)c(C)n1C | 1.1 | -2.7 | -8.0 | -37.4 | 1.4 | 8.2
O=C(Nc1cccc2ccccc12)c1ccc(Br)o1 | 0.8 | -11.0 | 23.7 | 5.1 | 0.9 | 0.6
O=C(Nc1ccccc1NC(=O)c1ccco1)c1ccco1 | 1 | -8.2 | 1.6 | 0.7 | 1 | 2.9
Cn1c(SCCCC(=O)c2ccc(F)cc2)nnc1-c1ccncc1 | 0.3 | 11.2 | 71.0* | 59.0* | 0.4 | 7.5
CCCCC(=O)Nc1cccc(NC(=O)c2ccc3c(c2)OCO3)c1 | 0.8 | -2.1 | 21.2 | 49.0 | 0.5 | 5.2
C=CCn1c(SCc2nc3ccccc3[nH]2)nnc1-c1ccccn1 | 0 | -3.1 | 97.3* | 19.3 | 0.8 | 10.8
CCOC(=O)c1cc(-c2nnc(SCC(=O)Nc3ccc(F)cc3)o2)c(C)nc1C | 0.8 | -2.5 | 20.4 | 50.6* | 0.5 | 4.2
O=C(NCCN1CCN(C(=O)c2cccs2)CC1)C(=O)Nc1ccc(Br)cc1 | 0.8 | -0.2 | 21.2 | 24.8 | 0.8 | 9.5
Cc1cc(OCC(=O)N2CCOCC2)ccc1NC(=O)C1CCCCC1 | 1 | 23.3 | -4.4 | -9.7 | 1.1 | 16.1
CCOC(=O)c1cccc(Nc2nc(-c3cccnc3)nc3ccccc23)c1 | 0.3 | 4.1 | 73.7* | 88.0* | 0.1 | 67.9*
O=C(NCCSc1c[nH]c2ccccc12)C1CC1 | 0.8 | -3.5 | 16.3 | 25.3 | 0.7 | 1.3

Assay outcomes as filed in PubChem.
